# Assay results published in ChEMBL document CHEMBL2218924, “A broad activity screen in support of a chemogenomic map for kinase signalling research and drug discovery” (Biochem J, 2013).
# Tests used:
# [1] = molecular target: Death-associated protein kinase 1 (Homo sapiens) (UniProt P53355); settings: at 10 µM
# [2] = molecular target: T1, Serine/threonine-protein kinase 17A (Homo sapiens) (UniProt Q9UEE5); settings: at 1 µM
# T1 sequence (whole entry): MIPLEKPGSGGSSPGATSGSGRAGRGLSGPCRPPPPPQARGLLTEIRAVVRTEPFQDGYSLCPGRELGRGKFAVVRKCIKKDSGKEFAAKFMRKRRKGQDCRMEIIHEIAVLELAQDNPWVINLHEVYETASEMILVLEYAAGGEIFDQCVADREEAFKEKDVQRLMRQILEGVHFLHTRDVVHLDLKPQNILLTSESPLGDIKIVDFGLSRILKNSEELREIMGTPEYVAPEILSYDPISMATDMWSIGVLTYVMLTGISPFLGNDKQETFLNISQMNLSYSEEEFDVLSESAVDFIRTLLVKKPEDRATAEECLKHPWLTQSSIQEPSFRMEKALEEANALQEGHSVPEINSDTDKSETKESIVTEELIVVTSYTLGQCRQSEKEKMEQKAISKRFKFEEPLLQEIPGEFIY
# [3] = molecular target: T1, Serine/threonine-protein kinase 17A (Homo sapiens); settings: at 10 µM
# [4] = molecular target: T2, Ephrin type-A receptor 1 (Homo sapiens) (UniProt P21709); settings: at 1 µM
# T2 sequence (whole entry): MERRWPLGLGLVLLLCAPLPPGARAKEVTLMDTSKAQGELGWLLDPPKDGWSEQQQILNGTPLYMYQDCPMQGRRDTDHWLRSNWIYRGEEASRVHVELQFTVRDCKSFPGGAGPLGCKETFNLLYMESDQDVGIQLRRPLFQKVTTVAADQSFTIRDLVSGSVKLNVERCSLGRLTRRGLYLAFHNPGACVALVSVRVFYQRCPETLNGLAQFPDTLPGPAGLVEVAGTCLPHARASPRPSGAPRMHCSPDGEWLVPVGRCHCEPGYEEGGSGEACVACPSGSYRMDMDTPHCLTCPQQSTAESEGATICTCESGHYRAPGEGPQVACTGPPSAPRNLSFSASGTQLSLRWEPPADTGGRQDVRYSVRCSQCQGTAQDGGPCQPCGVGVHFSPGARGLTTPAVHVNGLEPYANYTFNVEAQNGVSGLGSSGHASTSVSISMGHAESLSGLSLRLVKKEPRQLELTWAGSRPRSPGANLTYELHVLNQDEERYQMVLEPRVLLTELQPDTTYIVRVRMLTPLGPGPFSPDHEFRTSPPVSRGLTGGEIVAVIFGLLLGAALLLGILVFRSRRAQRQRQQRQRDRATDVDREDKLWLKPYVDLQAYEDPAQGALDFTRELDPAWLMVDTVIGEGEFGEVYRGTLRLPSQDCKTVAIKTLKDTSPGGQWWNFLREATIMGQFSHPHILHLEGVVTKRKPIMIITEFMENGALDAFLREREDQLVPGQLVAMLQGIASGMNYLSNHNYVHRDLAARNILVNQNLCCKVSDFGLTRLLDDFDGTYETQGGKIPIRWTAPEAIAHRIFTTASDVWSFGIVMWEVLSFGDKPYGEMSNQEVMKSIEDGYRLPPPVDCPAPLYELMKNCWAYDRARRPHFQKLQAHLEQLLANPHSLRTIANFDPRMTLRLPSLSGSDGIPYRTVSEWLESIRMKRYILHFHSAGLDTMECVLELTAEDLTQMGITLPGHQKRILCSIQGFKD
# [5] = molecular target: T2, Ephrin type-A receptor 1 (Homo sapiens); settings: at 10 µM
# [6] = molecular target: T3, Myotonin-protein kinase (Homo sapiens) (UniProt Q09013); settings: at 10 µM
# T3 sequence (whole entry): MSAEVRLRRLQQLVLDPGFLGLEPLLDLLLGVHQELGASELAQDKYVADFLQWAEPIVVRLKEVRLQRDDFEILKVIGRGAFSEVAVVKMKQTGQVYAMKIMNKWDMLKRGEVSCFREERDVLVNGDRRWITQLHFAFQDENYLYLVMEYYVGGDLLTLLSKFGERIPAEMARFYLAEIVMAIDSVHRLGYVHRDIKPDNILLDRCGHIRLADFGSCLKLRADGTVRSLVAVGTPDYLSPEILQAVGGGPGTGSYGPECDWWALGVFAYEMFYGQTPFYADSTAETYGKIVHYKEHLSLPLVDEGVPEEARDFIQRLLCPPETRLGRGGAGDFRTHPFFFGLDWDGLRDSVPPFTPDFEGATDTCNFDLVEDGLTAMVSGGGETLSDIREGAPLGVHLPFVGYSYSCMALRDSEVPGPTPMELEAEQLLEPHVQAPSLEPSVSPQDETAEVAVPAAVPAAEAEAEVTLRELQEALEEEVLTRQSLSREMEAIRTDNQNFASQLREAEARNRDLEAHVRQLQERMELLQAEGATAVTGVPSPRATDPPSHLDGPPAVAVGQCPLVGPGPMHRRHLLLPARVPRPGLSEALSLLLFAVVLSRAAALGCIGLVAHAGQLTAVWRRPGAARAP
# [7] = molecular target: T4, Dual specificity tyrosine-phosphorylation-regulated kinase 2 (Homo sapiens) (UniProt Q92630); settings: at 1 µM
# T4 sequence (whole entry): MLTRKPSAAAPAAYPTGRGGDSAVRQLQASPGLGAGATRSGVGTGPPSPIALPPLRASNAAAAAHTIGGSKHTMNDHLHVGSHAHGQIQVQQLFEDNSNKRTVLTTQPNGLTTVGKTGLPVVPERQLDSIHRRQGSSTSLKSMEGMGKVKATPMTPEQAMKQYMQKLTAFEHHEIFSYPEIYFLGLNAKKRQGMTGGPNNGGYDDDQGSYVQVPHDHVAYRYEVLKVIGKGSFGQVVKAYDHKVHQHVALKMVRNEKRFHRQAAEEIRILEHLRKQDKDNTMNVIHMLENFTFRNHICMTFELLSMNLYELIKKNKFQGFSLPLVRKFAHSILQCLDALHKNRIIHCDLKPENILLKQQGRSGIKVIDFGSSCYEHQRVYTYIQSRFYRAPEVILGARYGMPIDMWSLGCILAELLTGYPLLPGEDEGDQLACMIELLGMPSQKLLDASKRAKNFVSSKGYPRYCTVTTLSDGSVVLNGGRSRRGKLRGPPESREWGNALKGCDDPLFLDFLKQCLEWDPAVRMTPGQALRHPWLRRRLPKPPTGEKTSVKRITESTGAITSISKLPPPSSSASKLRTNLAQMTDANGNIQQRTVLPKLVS
# [8] = molecular target: T4, Dual specificity tyrosine-phosphorylation-regulated kinase 2 (Homo sapiens); settings: at 10 µM
# [9] = molecular target: Death-associated protein kinase 2 (Homo sapiens) (UniProt Q9UIK4); settings: at 1 µM
# [10] = molecular target: Death-associated protein kinase 2 (Homo sapiens) (UniProt Q9UIK4); settings: at 10 µM
# [11] = molecular target: T5, Serine/threonine-protein kinase DCLK2 (Homo sapiens) (UniProt Q8N568); settings: at 1 µM
# T5 sequence (whole entry): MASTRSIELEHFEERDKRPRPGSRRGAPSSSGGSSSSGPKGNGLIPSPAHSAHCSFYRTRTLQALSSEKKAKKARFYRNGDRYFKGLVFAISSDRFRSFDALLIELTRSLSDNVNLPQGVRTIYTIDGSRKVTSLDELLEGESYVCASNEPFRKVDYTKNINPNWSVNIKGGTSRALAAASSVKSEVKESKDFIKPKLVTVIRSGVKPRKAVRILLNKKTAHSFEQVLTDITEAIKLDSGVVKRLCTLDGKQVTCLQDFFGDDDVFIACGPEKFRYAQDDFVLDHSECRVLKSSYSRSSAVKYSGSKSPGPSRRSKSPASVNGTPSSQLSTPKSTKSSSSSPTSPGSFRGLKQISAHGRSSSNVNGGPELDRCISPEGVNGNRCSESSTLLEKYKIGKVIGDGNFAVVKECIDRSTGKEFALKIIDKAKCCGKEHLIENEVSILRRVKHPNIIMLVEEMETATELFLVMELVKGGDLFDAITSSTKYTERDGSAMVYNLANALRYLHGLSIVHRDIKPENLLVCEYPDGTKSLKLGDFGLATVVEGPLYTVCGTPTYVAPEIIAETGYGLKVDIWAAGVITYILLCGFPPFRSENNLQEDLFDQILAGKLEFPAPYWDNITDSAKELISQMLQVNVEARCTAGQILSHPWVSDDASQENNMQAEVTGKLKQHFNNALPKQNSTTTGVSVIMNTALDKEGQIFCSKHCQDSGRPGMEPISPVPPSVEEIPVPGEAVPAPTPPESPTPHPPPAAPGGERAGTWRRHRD
# [12] = molecular target: T5, Serine/threonine-protein kinase DCLK2 (Homo sapiens); settings: at 10 µM
# [13] = molecular target: T6, Discoidin domain-containing receptor 2 (Homo sapiens) (UniProt Q16832); settings: at 1 µM
# T6 sequence (whole entry): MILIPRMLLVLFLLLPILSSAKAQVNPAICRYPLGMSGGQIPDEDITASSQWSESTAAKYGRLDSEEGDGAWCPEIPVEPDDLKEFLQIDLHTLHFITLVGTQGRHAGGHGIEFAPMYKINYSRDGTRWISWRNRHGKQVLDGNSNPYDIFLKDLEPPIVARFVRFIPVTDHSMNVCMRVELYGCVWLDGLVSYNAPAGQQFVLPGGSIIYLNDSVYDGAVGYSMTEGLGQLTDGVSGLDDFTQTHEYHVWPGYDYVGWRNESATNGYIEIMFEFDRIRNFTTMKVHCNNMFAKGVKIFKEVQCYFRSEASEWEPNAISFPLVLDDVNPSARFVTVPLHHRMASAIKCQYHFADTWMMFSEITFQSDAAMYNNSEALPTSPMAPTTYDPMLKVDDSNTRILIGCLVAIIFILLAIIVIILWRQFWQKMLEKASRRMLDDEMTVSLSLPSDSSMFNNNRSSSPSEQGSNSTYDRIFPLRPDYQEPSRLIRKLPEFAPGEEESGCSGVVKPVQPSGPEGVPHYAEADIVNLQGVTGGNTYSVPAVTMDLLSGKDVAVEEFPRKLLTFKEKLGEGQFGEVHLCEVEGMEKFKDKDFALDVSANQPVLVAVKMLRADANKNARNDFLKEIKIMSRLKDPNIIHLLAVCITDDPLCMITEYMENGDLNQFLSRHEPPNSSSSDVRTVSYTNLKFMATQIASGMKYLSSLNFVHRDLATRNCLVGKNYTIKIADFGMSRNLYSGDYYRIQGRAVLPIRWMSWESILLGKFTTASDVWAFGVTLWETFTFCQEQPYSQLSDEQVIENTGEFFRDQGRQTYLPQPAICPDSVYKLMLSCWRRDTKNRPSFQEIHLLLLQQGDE
# [14] = molecular target: T6, Discoidin domain-containing receptor 2 (Homo sapiens); settings: at 10 µM
# [15] = molecular target: Ephrin type-A receptor 2 (Homo sapiens) (UniProt P29317); settings: at 10 µM
# [16] = molecular target: T3, Myotonin-protein kinase (Homo sapiens); settings: at 1 µM
# [17] = molecular target: Epidermal growth factor receptor (Homo sapiens) (UniProt P00533); settings: at 1 µM
# [18] = molecular target: Epidermal growth factor receptor (Homo sapiens) (UniProt P00533); settings: at 10 µM
# [19] = molecular target: T7, Ephrin type-A receptor 3 (Homo sapiens) (UniProt P29320); settings: at 1 µM
# T7 sequence (whole entry): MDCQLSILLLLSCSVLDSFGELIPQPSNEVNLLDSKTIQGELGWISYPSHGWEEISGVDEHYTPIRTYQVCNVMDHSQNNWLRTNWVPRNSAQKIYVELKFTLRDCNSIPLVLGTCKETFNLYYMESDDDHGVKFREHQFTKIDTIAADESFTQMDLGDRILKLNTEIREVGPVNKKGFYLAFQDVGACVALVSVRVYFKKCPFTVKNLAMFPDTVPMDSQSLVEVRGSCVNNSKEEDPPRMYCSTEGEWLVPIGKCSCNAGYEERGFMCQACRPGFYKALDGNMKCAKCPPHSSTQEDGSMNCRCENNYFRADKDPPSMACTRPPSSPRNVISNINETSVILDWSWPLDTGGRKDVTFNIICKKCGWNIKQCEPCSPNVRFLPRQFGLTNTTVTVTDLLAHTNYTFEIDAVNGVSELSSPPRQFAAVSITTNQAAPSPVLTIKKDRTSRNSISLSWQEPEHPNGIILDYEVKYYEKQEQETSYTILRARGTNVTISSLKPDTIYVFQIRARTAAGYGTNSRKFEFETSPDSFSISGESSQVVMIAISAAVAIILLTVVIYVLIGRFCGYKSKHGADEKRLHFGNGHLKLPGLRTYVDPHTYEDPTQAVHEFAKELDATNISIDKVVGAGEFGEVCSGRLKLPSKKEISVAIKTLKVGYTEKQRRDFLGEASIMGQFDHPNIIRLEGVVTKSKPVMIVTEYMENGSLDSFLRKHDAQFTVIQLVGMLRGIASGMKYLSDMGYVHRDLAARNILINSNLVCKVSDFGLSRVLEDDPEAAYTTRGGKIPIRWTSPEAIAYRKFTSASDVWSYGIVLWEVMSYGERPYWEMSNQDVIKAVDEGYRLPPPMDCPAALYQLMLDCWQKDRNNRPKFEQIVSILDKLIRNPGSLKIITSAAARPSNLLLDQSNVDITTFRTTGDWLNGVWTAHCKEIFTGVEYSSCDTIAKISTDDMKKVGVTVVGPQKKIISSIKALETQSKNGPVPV
# Epidermal growth factor receptor (Homo sapiens), sequence (P00533 whole entry): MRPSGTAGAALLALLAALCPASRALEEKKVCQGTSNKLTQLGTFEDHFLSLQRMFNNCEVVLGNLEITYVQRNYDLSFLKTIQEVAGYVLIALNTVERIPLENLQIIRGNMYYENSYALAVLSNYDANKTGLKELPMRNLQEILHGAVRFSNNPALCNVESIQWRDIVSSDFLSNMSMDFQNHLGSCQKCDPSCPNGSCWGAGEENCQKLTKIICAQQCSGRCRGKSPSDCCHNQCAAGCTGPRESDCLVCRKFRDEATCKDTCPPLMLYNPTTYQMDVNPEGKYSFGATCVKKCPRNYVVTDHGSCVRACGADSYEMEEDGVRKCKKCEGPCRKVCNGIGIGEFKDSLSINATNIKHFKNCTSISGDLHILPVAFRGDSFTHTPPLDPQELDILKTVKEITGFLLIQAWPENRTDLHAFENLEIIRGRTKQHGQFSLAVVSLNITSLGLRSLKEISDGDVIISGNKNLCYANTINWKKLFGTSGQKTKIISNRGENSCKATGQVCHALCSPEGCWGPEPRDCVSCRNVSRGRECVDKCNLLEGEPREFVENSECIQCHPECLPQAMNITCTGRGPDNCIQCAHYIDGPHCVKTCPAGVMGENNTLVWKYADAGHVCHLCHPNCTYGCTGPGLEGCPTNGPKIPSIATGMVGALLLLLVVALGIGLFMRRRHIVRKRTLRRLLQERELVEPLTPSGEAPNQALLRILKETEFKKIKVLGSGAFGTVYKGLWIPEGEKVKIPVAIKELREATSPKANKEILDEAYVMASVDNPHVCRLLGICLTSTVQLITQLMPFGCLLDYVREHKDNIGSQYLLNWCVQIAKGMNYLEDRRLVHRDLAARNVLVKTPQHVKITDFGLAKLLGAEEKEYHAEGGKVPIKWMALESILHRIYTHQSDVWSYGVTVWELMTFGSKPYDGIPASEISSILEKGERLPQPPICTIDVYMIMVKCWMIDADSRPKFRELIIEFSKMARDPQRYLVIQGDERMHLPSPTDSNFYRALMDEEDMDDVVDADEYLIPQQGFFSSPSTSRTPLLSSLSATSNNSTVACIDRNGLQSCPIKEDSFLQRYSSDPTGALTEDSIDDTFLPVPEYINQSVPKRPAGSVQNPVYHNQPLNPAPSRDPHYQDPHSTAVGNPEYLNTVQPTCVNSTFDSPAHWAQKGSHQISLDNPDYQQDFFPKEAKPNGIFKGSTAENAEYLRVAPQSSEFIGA
# Death-associated protein kinase 1 (Homo sapiens), sequence (P53355 whole entry, looked up): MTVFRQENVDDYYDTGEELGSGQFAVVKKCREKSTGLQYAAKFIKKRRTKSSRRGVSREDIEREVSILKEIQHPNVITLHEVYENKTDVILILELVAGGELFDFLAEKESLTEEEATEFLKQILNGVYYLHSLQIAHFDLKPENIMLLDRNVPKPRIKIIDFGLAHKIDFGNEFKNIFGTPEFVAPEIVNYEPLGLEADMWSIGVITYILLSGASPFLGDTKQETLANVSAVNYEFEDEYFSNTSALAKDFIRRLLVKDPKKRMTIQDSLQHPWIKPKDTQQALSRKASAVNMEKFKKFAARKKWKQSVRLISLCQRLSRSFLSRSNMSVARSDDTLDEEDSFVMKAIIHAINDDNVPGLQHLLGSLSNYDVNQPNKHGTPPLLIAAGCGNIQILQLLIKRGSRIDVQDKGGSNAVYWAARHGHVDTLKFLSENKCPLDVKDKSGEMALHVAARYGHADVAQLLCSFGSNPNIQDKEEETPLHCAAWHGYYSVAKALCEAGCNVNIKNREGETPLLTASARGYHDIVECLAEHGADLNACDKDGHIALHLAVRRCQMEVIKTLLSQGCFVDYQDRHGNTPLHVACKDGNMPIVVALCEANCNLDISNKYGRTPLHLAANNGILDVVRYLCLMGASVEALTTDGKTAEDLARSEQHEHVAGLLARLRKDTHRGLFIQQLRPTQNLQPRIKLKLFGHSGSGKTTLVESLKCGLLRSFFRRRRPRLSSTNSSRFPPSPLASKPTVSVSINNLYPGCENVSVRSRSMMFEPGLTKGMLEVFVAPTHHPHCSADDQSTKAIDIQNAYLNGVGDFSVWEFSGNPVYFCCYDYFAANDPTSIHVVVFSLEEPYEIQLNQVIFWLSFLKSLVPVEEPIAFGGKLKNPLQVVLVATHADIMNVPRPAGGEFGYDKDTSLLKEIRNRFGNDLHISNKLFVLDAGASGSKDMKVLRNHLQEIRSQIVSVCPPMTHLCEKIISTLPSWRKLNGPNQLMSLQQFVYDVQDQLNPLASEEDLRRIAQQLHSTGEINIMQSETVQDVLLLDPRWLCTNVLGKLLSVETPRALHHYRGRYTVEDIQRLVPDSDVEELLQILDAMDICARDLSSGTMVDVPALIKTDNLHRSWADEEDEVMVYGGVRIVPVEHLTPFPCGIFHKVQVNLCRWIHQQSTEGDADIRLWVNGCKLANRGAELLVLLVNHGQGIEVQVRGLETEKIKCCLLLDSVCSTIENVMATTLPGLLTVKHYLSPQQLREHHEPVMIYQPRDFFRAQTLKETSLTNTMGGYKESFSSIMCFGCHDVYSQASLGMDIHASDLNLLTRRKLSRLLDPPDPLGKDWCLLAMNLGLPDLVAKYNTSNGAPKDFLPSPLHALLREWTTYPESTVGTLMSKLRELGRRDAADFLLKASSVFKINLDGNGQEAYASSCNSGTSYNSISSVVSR
# Death-associated protein kinase 2 (Homo sapiens), sequence (Q9UIK4 whole entry, looked up): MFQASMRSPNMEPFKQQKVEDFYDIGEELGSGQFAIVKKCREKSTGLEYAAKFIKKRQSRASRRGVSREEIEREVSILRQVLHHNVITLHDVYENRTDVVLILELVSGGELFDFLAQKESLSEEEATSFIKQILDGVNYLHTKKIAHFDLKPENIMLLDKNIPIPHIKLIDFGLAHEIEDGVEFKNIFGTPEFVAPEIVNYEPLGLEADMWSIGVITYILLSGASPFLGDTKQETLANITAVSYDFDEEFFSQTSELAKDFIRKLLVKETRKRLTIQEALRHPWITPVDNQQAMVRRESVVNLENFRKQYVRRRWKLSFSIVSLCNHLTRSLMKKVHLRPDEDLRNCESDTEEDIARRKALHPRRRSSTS
# Ephrin type-A receptor 2 (Homo sapiens), sequence (P29317 whole entry): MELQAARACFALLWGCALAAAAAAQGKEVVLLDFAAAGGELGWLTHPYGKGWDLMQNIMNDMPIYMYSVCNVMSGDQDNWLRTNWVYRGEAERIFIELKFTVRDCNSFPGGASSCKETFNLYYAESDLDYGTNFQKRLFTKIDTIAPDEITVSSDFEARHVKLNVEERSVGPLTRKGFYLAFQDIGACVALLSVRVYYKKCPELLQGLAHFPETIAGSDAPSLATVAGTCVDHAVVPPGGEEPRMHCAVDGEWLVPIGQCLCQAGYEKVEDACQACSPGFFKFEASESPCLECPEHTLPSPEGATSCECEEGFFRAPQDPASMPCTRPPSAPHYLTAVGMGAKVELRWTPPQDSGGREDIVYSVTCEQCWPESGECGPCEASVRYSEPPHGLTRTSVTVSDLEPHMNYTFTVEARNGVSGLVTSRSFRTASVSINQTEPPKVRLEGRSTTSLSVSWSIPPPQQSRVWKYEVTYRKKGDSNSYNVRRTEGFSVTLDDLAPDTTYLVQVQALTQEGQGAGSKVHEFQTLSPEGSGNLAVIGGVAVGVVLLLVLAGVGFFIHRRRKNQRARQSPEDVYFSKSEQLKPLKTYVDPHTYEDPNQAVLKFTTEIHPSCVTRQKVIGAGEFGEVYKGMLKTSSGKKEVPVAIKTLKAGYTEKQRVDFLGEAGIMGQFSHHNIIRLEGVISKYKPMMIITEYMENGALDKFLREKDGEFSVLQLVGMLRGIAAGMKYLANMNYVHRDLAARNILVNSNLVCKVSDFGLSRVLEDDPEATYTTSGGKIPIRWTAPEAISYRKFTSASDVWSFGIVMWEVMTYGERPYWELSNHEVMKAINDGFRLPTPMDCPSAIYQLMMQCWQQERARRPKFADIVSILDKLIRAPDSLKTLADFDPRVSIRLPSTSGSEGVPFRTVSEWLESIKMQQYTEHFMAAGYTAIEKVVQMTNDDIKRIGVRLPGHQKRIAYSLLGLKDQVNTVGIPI
structure (smiles),measurement,setting,value
CCOC(=O)c1c(C)[nH]c(/C=C2\C(=O)Nc3ccccc32)c1C,residual activity,[1],99%
same,residual activity,[2],86%
same,residual activity,[3],75%
same,residual activity,[4],83%
same,residual activity,[5],118%
CCN1/C(=C/C(C)=O)Sc2ccc(OC)cc21,residual activity,[1],79%
same,residual activity,[6],70%
same,residual activity,[7],5%
same,residual activity,[8],-5%
Nc1ncnc2[nH]nc(Nc3ccc(F)cc3)c12,residual activity,[9],99%
same,residual activity,[10],100%
same,residual activity,[11],107%
same,residual activity,[12],96%
same,residual activity,[13],95%
same,residual activity,[14],92%
same,residual activity,[2],45%
same,residual activity,[3],16%
same,residual activity,[7],79%
same,residual activity,[8],30%
same,residual activity,[4],43%
same,residual activity,[15],50%
COc1ccc(COc2ccc(Cc3cnc(N)nc3N)cc2OC)cc1,residual activity,[1],82%
same,residual activity,[13],112%
same,residual activity,[16],115%
same,residual activity,[6],139%
same,residual activity,[2],112%
same,residual activity,[3],112%
same,residual activity,[17],112%
same,residual activity,[18],114%
same,residual activity,[5],77%
same,residual activity,[19],108%
Nc1nccc(-c2c(-c3ccc(F)cc3)ncn2C2CCNCC2)n1,residual activity,[16],129%
same,residual activity,[6],83%
same,residual activity,[3],21%
same,residual activity,[7],83%
same,residual activity,[8],40%
same,residual activity,[18],84%
same,residual activity,[4],119%
same,residual activity,[5],45%
